Bioassay records: PubChem BioAssay, National Center for Advancing Translational Sciences (NCATS)
Hits are enriched below; roughly 7.3% of the tested compounds scored in any of these assays.
AmpC inh no detg: inhibitors of E. coli AmpC beta-lactamase without detergent; actives 0.52% (n = 330,000); AmpC nitrocefin hydrolysis, absorbance 480 nm, 0.0001% Triton; Potency, µM (top dose mostly 57.1 µM), without a hit: at the highest dose activity change, negative = inhibition, hits mostly inhibitors;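 further: potency means the concentration at half of the fitted maximal effect; plate controls were no compound for no effect and no enzyme for full effect; nearly all actives have a fitted effect of over 20% in size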
Target sequence (P00811 whole entry, looked up): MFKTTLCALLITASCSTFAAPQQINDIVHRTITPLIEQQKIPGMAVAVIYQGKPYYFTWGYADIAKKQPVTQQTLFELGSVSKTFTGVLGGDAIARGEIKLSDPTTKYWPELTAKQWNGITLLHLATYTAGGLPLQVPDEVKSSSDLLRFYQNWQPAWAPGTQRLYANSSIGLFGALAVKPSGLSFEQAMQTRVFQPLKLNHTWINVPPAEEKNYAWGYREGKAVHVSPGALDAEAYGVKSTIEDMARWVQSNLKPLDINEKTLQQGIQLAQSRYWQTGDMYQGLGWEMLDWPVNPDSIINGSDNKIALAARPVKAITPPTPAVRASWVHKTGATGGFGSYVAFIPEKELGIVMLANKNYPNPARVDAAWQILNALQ
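AmpC (5.3 nM in the dispensed reagent) in 20 mM phosphate pH 7.0 with 0.01% (detergent screen) or 0.0001% Triton X-100 was preincubated with compounds for 15 min at room temperature. Nitrocefin was then added from an 800 uM solution, and hydrolysis was followed at 480 nm.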
AmpC inh detg: blocks E. coli AmpC beta-lactamase in detergent assay; AID 485294; AmpC hydrolysis of nitrocefin, absorbance 480 nm, 0.01% Triton; Potency, µM (doses to about 114 µM), for the others: top-dose activity change, negative = inhibition, usual class: inhibitors; P00811; actives 0.041% (n = 370,000);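 further: potency means the concentration at half of the fitted maximal effect; 0% = no-compound wells and -100% = no-enzyme wells; nearly all actives have a fitted effect of over 25% in size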
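AmpC (5.3 nM in the dispensed reagent) in 20 mM phosphate pH 7.0 with 0.01% (detergent screen) or 0.0001% Triton X-100 was preincubated with compounds for 15 min at room temperature. Nitrocefin was then added from an 800 uM solution, and hydrolysis was followed at 480 nm.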
HCV inh: blocks hepatitis C virus. Huh7.5.1 HCVcc-Cre infection, luciferase reporter, 44 h. Potency, µM (titrated, usually from 41.8 µM), inactives show top-dose activity change, negative = inhibition, most hits filed as inhibitors. actives 3.4% (n = 340,000). AID 651820; further: potency means the concentration at half of the fitted maximal effect
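After 44 h co-culture of compound, cells and HCVcc-Cre (~0.5 moi), substrate is added for 15 min at room temperature and luciferase measured over 15 sec. Cells were seeded at 1,000/well and pre-cultured 4 h.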
FMDV antiviral: antivirals against foot and mouth disease virus; FMDV antiviral cell-based qHTS; Potency, µM (doses to about 57.9 µM), for inactives: at the highest dose activity change, negative = inhibition, usual class: inhibitors; actives 1.2% (n = 410,000); calls by dose curve; tested in HEK293T cells; further: read-out not given here; potency means the concentration at half of the fitted maximal effect; nearly all actives have a fitted effect of over 45% in size
HCMV inh: inhibitors of human cytomegalovirus; HFF cells, HCMV-luciferase reporter, 72 h; stronger effect = lower value; activity change, negative = inhibition, % at 57.5 µM; actives 4.5% (n = 410,000); AID 1259415; in the data active means activity change below about -60%; inconclusive means no clear call, values can overlap the other calls; inactive means above about -39%
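Cell-based, HFFs, 1000 cells/well, 16 h 37C; cpds in DMSO + HCMV-luc, MOI 1 PFU/cell; 72 h 37C; OneGlo luminescence after 5 min RT; norm. to buffer vs Salinomycin 10uM.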
An asterisk follows results filed as active; ? = inconclusive; / = no result shown; ! = a repeat was not active; [ ] = another dose, or the depositor's remark. Unless noted, the call rests on the fitted dose curve; in most records, active means well fitted curve in the direction sought with a large enough effect; inconclusive means small, poorly fitted or top-dose-only effect, or another doubt; inactive means no such curve, though single readings can be large; an effect the other way counts as inactive or inconclusive. Unless noted, on the % scale 0 is the no-effect control and ±100 the full control effect.

SMILES	AmpC inh no detg	AmpC inh detg	HCV inh	FMDV antiviral	HCMV inh
CCN(CC)CCNc1cccc2sc3ccccc3c(=O)c12	/	/	/	?	9
Cc1cc2c(cc1C)-c1c(ssc1=Nc1ccc(S(N)(=O)=O)cc1)C(C)(C)N2	-41%	?	13µM*	-10%	117
Cc1oc(-c2cccc(Cl)c2)nc1CN1CCCC(C(=O)NC(C)c2ccc3c(c2)OCCO3)C1 (stereo not drawn)	152%	-1%	?	20µM*	-28
Cc1ccc(CCN=c2c([N+](=O)[O-])nn(-c3ccccc3)n2O)cc1	-1%	5%	-27%	-21%	62
CCN(CC)CCNC(=O)c1ccc2c(c1)N(Cc1ccccc1)C(=O)c1ccccc1S2=O (stereo not drawn)	/	-12%	/	-20%	-70*
CCC(C)NCCCOc1ccc(Cl)cc1C(C)(C)C (stereo not drawn)	-42%	-7%	-26%	-2%	-10
CC1CCN(S(=O)(=O)c2nnc(NC(=O)COc3ccccc3)s2)CC1	-51%	-13%	3%	-5%	44
COC(=O)CC1C(=O)NCCN1C(=O)CN1Cc2ccccc2OC(c2ccccc2)C1 (stereo not drawn)	/	/	/	9%	/
CCCCOc1cccc(C(=O)N(Cc2cccs2)c2ccc(OC)cc2)c1	/	17%	/	-23%	-60*
CC1CCCCC1NC(=S)Nc1cccc(S(=O)(=O)N(C)C)c1 (stereo not drawn)	-37%	0%	3%	9%	-68*
CCOC(=O)c1c(NC(=O)C(C)N2CCN(C(=O)c3ccco3)CC2)sc2c1CCCC2 (stereo not drawn)	109%	2%	10µM*	?	-39
c1ccc2sc(-c3cc4c(c(OC5CCOC5)c3)OCCN(Cc3cccn3-c3nccs3)C4)nc2c1 (stereo not drawn)	/	/	/	-7%	/
COc1ccc(NC(=O)NCCCN2CCC(Cc3ccccc3)CC2)cc1	14%	-7%	?	0%	-26
O=C1CC(c2cc(F)cc(F)c2)c2cc3c(cc2N1)OCO3 (stereo not drawn)	/	4%	/	-18%	-17
CN(C)S(=O)(=O)c1cccc(NC(=S)Nc2cccc3cnccc23)c1	-27%	-7%	-26%	?	-72*
Cc1ccc(Oc2cnc3ccccc3n2)cc1	-5%	-9%	17%	58%	?
S=C(NNc1ccnc2cc(Cl)ccc12)Nc1ccccc1Cl	-22%	-6%	?	?	-24
CCCNS(=O)(=O)c1ccc(CCC(=O)Nc2cc(Cl)ccc2Oc2ccccc2)cc1	-23%	?	10µM*	?	-2
ClCCN(CCCl)c1ccc(C2=NCCc3ccccc32)cc1	/	/	?	?	-74*
COc1ccc(Cl)cc1C(=O)Nc1ccc2nc3n(c(=O)c2c1)CCCC3	-3%	2%	?	11%	?
CCOC(=O)C(=CNc1cc(Cl)c(-c2ccco2)c(Cl)c1)C(=O)OCC	-2%	-3%	13µM*	-26%	9
CC(=O)Nc1ccc(Nc2nc3ccc(Cl)cc3n3cnnc23)cc1	/	14%	/	-13%	-33
C=CCC[C@H](Cc1ccc(F)cc1)C(=O)OC[C@@H](NC(=O)[C@@H](CC=C)CC(=O)N(CCO)Cc1ccccc1)C(C)(C)C	134%	/	3.2µM*	?	11
O=C(c1ccco1)N1CCN(c2ncnc3c2[nH]c2ccc(Br)cc23)CC1	-16%	?	11µM*	?	?
COC(=O)c1ccc2nc(-c3ccco3)c(Cc3ccc(OC)cc3C)n2c1	/	/	/	?	71
SMILES	AmpC inh no detg	AmpC inh detg	HCV inh	FMDV antiviral	HCMV inh
Nc1ccc(N=Nc2ccccc2)cc1	-21%	-8%	-9%	3%	24
CN1C(=O)N(C)c2ccc(Br)c3cccc1c23	31%	0%	14µM*	-12%	?
O=C(CCl)Nc1cc(SCC(O)CO)cc([N+](=O)[O-])c1 (stereo not drawn)	14%	0%	1.6µM*	14µM*	-99*
Cn1c(-c2ccccc2)c(/C=N/NC(=O)c2ccc(O)cc2)c2ccccc21	-45%	2%	10µM*	3%	35
CCOc1ccc(NC(=O)N[C@@H](Cc2ccccc2)C(=O)O)cc1	-1%	1%	0%	-3%	-3
C/C(=N\Nc1nc(-c2ccccc2)cs1)c1cccs1	-30%	-20%	2.8µM*	0%	38
COc1ccc(Nc2cc(C(=O)NCc3ccccc3OC)c3ccccc3n2)cc1	/	6%	/	-23%	-9
COC(=O)c1c(NC(=O)COC(=O)c2ccccc2O)sc2c1CCCCC2	-23%	?	-3%	-6%	-12
Cc1ccc2c(c1)N(C)/C(=C/c1cccc[n+]1C)S2	-17%	0%	?	-22%	-98*
COCc1nnc(SCC(=O)NC(C)c2ccccc2)n1-c1ccccc1 (stereo not drawn)	0.4µM*	-2%	0%	-6%	10
O=C(NNC(=O)c1ccccc1O)c1ccc(Cl)c(S(=O)(=O)N2CCc3ccccc32)c1	-36%	?	?	?	-72*
Cc1ccccc1NC(=O)C1CCCN(S(=O)(=O)c2cccc3cccnc23)C1 (stereo not drawn)	5µM*	?	7%	-22%	9
COCCCNC(=O)c1sc2ncn(CC(=O)Nc3ccc(C)c(Cl)c3)c(=O)c2c1C	-2%	2%	?	-13%	-18
CCOC(=O)c1cc(OC(=O)c2cc(OC)c(OC)c(OC)c2)n(-c2ccccc2)n1	/	21%	/	0%	6
Cc1ccc(C(=O)NCCN2CCCC2)cc1	-13%	-2%	3%	-19%	27
CN(C)c1ccc(NS(=O)(=O)c2ccc(-c3csnn3)cc2)cc1	-45%	4%	?	6%	-65*
CCOc1ccccc1Cn1c(=O)sc2ccccc21	-42%	4%	10%	-14%	-66*
Cc1cccc(-n2c(SCC(=O)Nc3ccc(C)c(C)c3)nc3n[nH]c(C)c3c2=N)c1	/	-5%	/	-19%	-28
O=C(NCc1ccccc1)c1nn(-c2ccccc2)nc1CO	/	25%	/	0%	?
